VP16 counter: inhibits Gal4-VP16 luciferase reporter, ROR gamma counter-screen. Potency, µM (top dose mostly 53.6 µM), actives largely listed as inhibitors. 3.5% of 310,000 active. AID 2546. Drosophila S2 Gal4-VP16 UAS-luciferase, luminescence, 20 h;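 also: Gal4-VP16 expression switched on by copper sulfate through the metallothionein promoter; nearly all actives have a fitted effect of over 50% in size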
RORg inh: blocks mouse ROR gamma transcriptional activity; 5.4% of 310,000 active; Drosophila S2 Gal4-RORgamma UAS-luciferase reporter, 20 h; P51450; Potency, µM (doses to about 53.6 µM), actives largely listed as inhibitors; also: nearly all actives have a fitted effect of over 60% in size
Target sequence (P51450 whole entry, looked up, the tested form may be a part): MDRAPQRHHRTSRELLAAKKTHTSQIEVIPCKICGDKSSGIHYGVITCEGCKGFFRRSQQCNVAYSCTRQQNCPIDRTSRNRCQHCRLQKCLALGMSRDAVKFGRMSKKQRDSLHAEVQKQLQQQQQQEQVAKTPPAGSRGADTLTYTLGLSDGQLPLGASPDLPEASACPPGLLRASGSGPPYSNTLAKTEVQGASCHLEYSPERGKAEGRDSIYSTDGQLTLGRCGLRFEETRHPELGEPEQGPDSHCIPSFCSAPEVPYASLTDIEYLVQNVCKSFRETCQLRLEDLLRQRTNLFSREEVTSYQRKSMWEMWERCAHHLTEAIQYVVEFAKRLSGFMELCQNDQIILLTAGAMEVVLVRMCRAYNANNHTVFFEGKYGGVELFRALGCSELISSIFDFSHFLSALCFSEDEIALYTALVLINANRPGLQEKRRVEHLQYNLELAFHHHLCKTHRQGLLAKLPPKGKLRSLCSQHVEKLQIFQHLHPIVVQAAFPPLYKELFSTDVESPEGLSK
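ROR gamma transcriptional activity was tracked as Gal4-UAS luciferase output in stably transfected Drosophila Schneider cells, with compound added 1 hr before 700 uM copper sulfate induction and a 20 hr ambient-temperature incubation.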
MCF10A rereplic: induces DNA re-replication in MCF 10a normal breast cells | MCF 10A DNA re-replication, Hoechst nuclear intensity, 48 h | AID 624296 | 2.9% of 350,000 active | Potency, µM (series often up to 46.1 µM), most hits filed as activators; also: nearly all actives have a fitted effect of over 50% in size
ELG1 DNA repair: inhibitors of ELG1-dependent DNA repair in HEK293T cells | HEK293T ELG1-luciferase reporter, luminescence, 16 h; DNA damage induced by 5-fluorouridine | Potency, µM (top dose mostly 46.1 µM), hits mostly inhibitors | AID 504467 | 2.3% of 330,000 active; also: nearly all actives have a fitted effect of over 55% in size
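Cells (2,000 per well) received 5-fluorouridine plus test compound or DMSO and were incubated 16 hr at 37 °C, 5% CO2. Luciferase activity was read by luminescence 30 min after ONE-Glo addition; signal suppression marked inhibition of damage-induced ELG1 function.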
SW480 rereplic: induces DNA re-replication in SW480 colon adenocarcinoma cells; Potency, µM (doses to about 46.1 µM), most hits filed as activators; 1.8% of 340,000 active; SW480 DNA re-replication, Hoechst DNA content imaging, 48 h; also: nearly all actives have a fitted effect of over 55% in size
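Hoechst fluorescence of nuclei (405 nm excitation, 500-530 nm emission) measured by plate-scanning imager after 48 hr compound exposure at 37 C; re-replication scored as increased number of nuclei with elevated intensity.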
Each line names hits and unclear results; the compound was inactive in the other large screens. In the library only some 10% were active in any assay of this set; here they are far more common. Calls follow the shape of the dose curve; as a rule, active = well fitted curve in the direction sought with a large enough effect; inconclusive = small, poorly fitted or top-dose-only effect, or another doubt; inactive = no such curve, though single readings can be large; an effect the other way counts as inactive or inconclusive.

Cc1ccccc1Nc1nnc(SCC(=O)NC(=O)Nc2ccc3c(c2)OCCO3)s1	ELG1 DNA repair inconclusive (no result: MCF10A rereplic, SW480 rereplic)
Cc1cc2cc(CN(Cc3cccs3)C(=S)NCc3ccco3)c(=O)[nH]c2cc1C	ELG1 DNA repair 21µM
S=C(NCc1ccco1)N/N=C/c1ccccc1Cl	VP16 counter inconclusive, RORg inh 11µM
O=C(N/N=C/C=C\c1ccccc1[N+](=O)[O-])c1cc(-c2ccccc2)nc2ccccc12	VP16 counter 2.8µM, RORg inh 1.6µM, ELG1 DNA repair inconclusive, SW480 rereplic inconclusive
Cc1cccc2c1-c1sc(C(=O)Nc3ccccc3N3CCN(C)CC3)cc1CO2	RORg inh inconclusive, MCF10A rereplic 4.1µM, ELG1 DNA repair 21µM, SW480 rereplic inconclusive
CN1c2ccccc2-c2nc3ccccc3n2C1c1ccncc1 (stereo not given)	none
CCc1ccc(N(C(=O)CNC(=O)c2ccco2)C(C(=O)NC2CCCC2)c2ccncc2)cc1 (stereo not given)	none
N=c1c(C(=O)NC2CCCCC2)cc2c(=O)n3ccccc3nc2n1Cc1ccc(F)cc1	MCF10A rereplic inconclusive, ELG1 DNA repair 8.2µM, SW480 rereplic inconclusive
COc1nnc(-c2ccc(C)c(S(=O)(=O)NC(C)C)c2)c2ccccc12	MCF10A rereplic inconclusive
CN(C(=O)c1cccc(NC(=O)Cc2ccc(NC(=O)C3CCN(C(=O)C4CCC4)CC3)cc2)c1)C1CCC1	MCF10A rereplic inconclusive (no result: VP16 counter, RORg inh, ELG1 DNA repair)
O=C(Nc1ccccc1)Nc1nc(-c2ccc(F)cc2)cs1	none
O=C(/C=C/c1c(F)cccc1Cl)Nc1ccncc1	MCF10A rereplic inconclusive, ELG1 DNA repair inconclusive
O=C(NC(=S)Nc1ccc(-c2ccccc2)cc1)c1ccccc1	none (no result: VP16 counter, RORg inh, ELG1 DNA repair)
COC(=O)c1c(NC(=O)CN2C(=O)C(=O)N(C(C)C)C2=O)sc(C)c1C	none (no result: VP16 counter, RORg inh)
COc1ccccc1NC(=O)C1CCN(C(=O)NCc2ccccc2)CC1	none
CCc1ccc(S(=O)(=O)/N=C2\C=C(NS(=O)(=O)c3ccccc3)C(=O)c3ccccc32)cc1	none
O=C(NC(=S)N(CCO)Cc1ccccc1)c1ccc(F)cc1Cl	VP16 counter 2.8µM, RORg inh 0.56µM
C/C(=N\NC(=S)NCc1ccccc1)c1ccc(Cl)s1	VP16 counter 8.9µM, RORg inh 1.4µM
Cc1ccc(C(=O)N/N=C\c2ccccn2)cn1	none
COc1ccc(NC(=O)/C(N=Nc2cc(S(=O)(=O)Nc3ccc(OC)cc3)ccc2OC)=C(\C)O)cc1	MCF10A rereplic 0.58µM
Cc1ccc2[nH]c(C(=O)O)c(-c3ccccc3)c2c1	none
COc1ccccc1NC(=O)Nc1cccnc1	none
Cc1ccccc1OCCCN1C(=O)C(=O)c2cccc(C)c21	VP16 counter 11µM, RORg inh 35µM, MCF10A rereplic inconclusive
Cc1cc2c(cc1C)NC(c1c(C)n(C)n(-c3ccccc3)c1=O)C1=C(CC(C)(C)CC1=O)N2 (stereo not given)	RORg inh 12.6µM, MCF10A rereplic 11.2µM
COCCCn1c(=S)[nH]c2sc3c(c2c1=O)CCCS3	VP16 counter 2.8µM, RORg inh 1µM, MCF10A rereplic inconclusive
COc1cccc(/C=N/NC(=O)c2cc3c(OC)cccc3[nH]2)c1O	VP16 counter 2.24µM, RORg inh 0.794µM, ELG1 DNA repair inconclusive, SW480 rereplic 9.2µM
COc1cccc(C2C(C(=O)c3ccc(C)o3)=C(O)C(=O)N2CCN2CCOCC2)c1 (stereo not given)	ELG1 DNA repair 20.6µM
COc1ccc(S(=O)(=O)Nc2cccc(-c3ccc4nncn4n3)c2)cc1	MCF10A rereplic 5.8µM, SW480 rereplic 3.5µM (no result: VP16 counter, RORg inh)
CN1CCO/C1=C(\C(Cl)=C(Cl)Cl)[N+](=O)[O-]	none
NC(=O)c1ccccc1NC(=O)c1ccccc1Cl	none
Cc1nc2cc(NS(=O)(=O)c3ccccc3)ccc2n1C	none
Cc1cc(=O)oc2c1ccc1oc(/C(=N/O)c3ccccc3)c(C)c12	RORg inh inconclusive, MCF10A rereplic inconclusive, ELG1 DNA repair 16µM
CC(=O)c1cc(C(=O)Nc2ccc3ccccc3c2)c(C)o1	none
COc1ccc(C(=O)CC(=O)C(=O)Nc2ccccc2)cc1	VP16 counter inconclusive, RORg inh inconclusive, ELG1 DNA repair inconclusive, SW480 rereplic inconclusive
CCOc1ccc(Cc2n[nH]c(=S)n2Cc2ccccc2)cc1	RORg inh 4.5µM
C1CN(CC2COC(CN3CCOCC3)CO2)CCO1 (stereo not given)	none (no result: VP16 counter, RORg inh, ELG1 DNA repair)
O=C(Oc1ccc(F)cc1C(=O)/C=C/c1cccs1)c1cccc([N+](=O)[O-])c1	RORg inh inconclusive, MCF10A rereplic inconclusive, ELG1 DNA repair inconclusive, SW480 rereplic 13µM
COc1cc(/C=N/Nc2ccc(Cl)c(C(=O)O)c2)ccc1OC(=O)c1ccco1	none
COc1cccc(-c2c(C(=O)N/N=C(\C)c3ccco3)nnn2-c2nonc2N)c1	MCF10A rereplic inconclusive, SW480 rereplic inconclusive
N#C/C(=C\c1ccc(O)cc1)c1nc2ccccc2o1	MCF10A rereplic inconclusive, ELG1 DNA repair inconclusive
O=C(CN1CCCCCC1)Nc1ccccc1C(=O)Nc1ccccc1	ELG1 DNA repair inconclusive (no result: VP16 counter, RORg inh)
Cc1ccccc1NC(=O)C1CCN(C2=NS(=O)(=O)c3ccccc32)CC1	none
COc1cccc(OC)c1/C=C/C(=O)NC1CCCCC1	none
N#C/C(=C\c1ccco1)Sc1nc2ccccc2s1	VP16 counter 13µM, MCF10A rereplic inconclusive, ELG1 DNA repair inconclusive, SW480 rereplic inconclusive
CN1CCN(Cc2nc3ccccc3c(=O)n2Cc2nc(-c3cccc([N+](=O)[O-])c3)cs2)CC1	ELG1 DNA repair inconclusive
COCCn1c(C)cc(C(=O)CSc2nc3ccccc3s2)c1C	VP16 counter 5.01µM, RORg inh 14.1µM, ELG1 DNA repair inconclusive, SW480 rereplic inconclusive
O=C1C=CC(=O)c2c(O)c(N3CCN(CCOCCO)CC3)c(Br)c(O)c21	SW480 rereplic inconclusive (no result: VP16 counter, RORg inh, ELG1 DNA repair)
COc1cccc(CNC(=O)C2CCCN(S(C)(=O)=O)C2)c1 (stereo not given)	MCF10A rereplic 21µM
C/C(CC(=O)Nc1ccc(Cl)cc1C(F)(F)F)=N\NC(N)=S	VP16 counter inconclusive, RORg inh 12.6µM, MCF10A rereplic inconclusive, SW480 rereplic inconclusive
CCCCC#Cc1cncc(C(=O)N/N=C/c2ccccc2)c1	VP16 counter inconclusive, RORg inh inconclusive
COc1ccc(-n2nc3ccc(N)cc3n2)cc1Cl	MCF10A rereplic inconclusive, ELG1 DNA repair inconclusive, SW480 rereplic 21µM
CC1CCC(C(C)C)C(OC(=O)Cn2c(-c3ccccc3)[n+](C)c3ccccc32)C1 (stereo not given)	VP16 counter 6.3µM, RORg inh inconclusive, MCF10A rereplic 18µM, ELG1 DNA repair 6.5µM, SW480 rereplic 15µM
Oc1ccc(Oc2ccc3c(C(F)(F)F)cc(C(F)(F)F)nc3n2)cc1	MCF10A rereplic inconclusive, ELG1 DNA repair 18µM, SW480 rereplic inconclusive

Assay outcomes from PubChem BioAssay.
